From the supplement of paper PMC11219838
Values without a mark were called inactive.

System: Caenorhabditis elegans L1 (N2)
Assay: survival and reproduction score of C. elegans L1 (0: 0-10 living worms, 1: 11-20, 2: 21-50, 3: >50, 4: overgrown) (score 0-4); higher = more worms, less nematicidal, active = 1 or less; extreme values may be limits of the assay
Conditions: 60 µM; 6 days; temperature: 20 °C
Description: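 DODA library (846 commercial 1,3,4- and 1,2,4-oxadiazole compounds plus commercial nematicide controls) screened at a single dose of 60 µM (0.6% DMSO) in 96-well plates, two biological replicates. Read-outs: C. elegans N2 L1 survival/reproduction score at day 6, 20 °C (0: 0-10 worms, 1: 11-20, 2: 21-50, 3: >50, 4: overgrown/starved). C. elegans daf-2 dauer, D. dipsaci and M. hapla J2 mobility at day 5, 20 °C, and P. penetrans mobility at day 5, 20 °C, each relative to DMSO controls. M. hapla egg hatching at day 12, 25 °C, relative to the mean of 8 DMSO wells on the same plate.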

Row | Compound | survival and reproduction score
1 | Cc1ccc(SCc2nc(-c3cccnc3)no2)cc1 | 1.5
2 | Cc1ccc(-c2nnc(SCc3ccccc3F)o2)cc1 | 4
3 | O=C(NC1CCCCC1)c1ccccc1-c1nc(-c2ccc(F)cc2)no1 | 4
4 | Clc1cc(Br)ccc1OCc1nc(-c2cccnc2)no1 | 4
5 | COc1cccc(-c2noc(COc3cc(C)ccc3C)n2)c1 | 4
6 | COc1ccc(-c2noc(C3CCCCC3)n2)cc1 | 4
7 | O=C(CSc1nnc(-c2ccc(Br)cc2)o1)N1CCCCCC1 | 4
8 | CCN(Cc1ccccc1)C(=O)c1ccccc1-c1nc(-c2cccc(C)c2)no1 | 4
9 | Cn1c(SCc2nc(-c3ccccc3)no2)nnc1-c1ccco1 | 0 (active)
10 | Cc1cccc(-c2noc(COc3ccc(C)cc3C)n2)c1 | 4
11 | COc1cccc(-c2noc(-c3ccc(C)cc3Cl)n2)c1 | 4
12 | CCOc1cc(-c2nc(-c3cc4ccccc4nc3OC)no2)cc(OCC)c1OCC | 4
13 | COc1ccccc1OCc1nc(-c2cccc(Br)c2)no1 | 4
14 | Cc1cc(Cl)ccc1OCc1nc(-c2ccncc2)no1 | 0.5 (active)
15 | Cc1ccc(SC(C)c2nc(-c3ccncc3)no2)cc1 (stereo not given) | 4
16 | O=C(CSc1nnc(-c2ccc(Cl)cc2)o1)NCc1ccccc1 | 4
17 | COc1ccc(-c2nnc(SCC(=O)Nc3ccc(Br)cc3C(C)C)o2)cc1 | 4
18 | COc1ccc(-c2nnc(SCC(=O)Nc3ccc(C(C)C)cc3)o2)cc1 | 4
19 | COc1ccc(-c2noc(-c3cc(C)ccc3C)n2)cc1 | 4
20 | CCn1c(SCc2nc(-c3ccccc3)no2)nc2ccccc21 | 4

Row | Compound | survival and reproduction score
21 | Cn1cc(C(=O)CSc2nnc(-c3cccc(Cl)c3)o2)c2ccccc21 | 4
22 | Cc1cc(OCc2nc(-c3ccncc3)no2)cc(C)c1Cl | 4
23 | Cc1ccoc1-c1nnc(-c2ccco2)o1 | 3.5
24 | Clc1ccc(-c2noc(-c3ccc4c(c3)OCCO4)n2)cc1 | 4
25 | Cc1ccccc1OCc1nc(-c2ccc(Br)cc2)no1 | 4
26 | Cc1ccccc1CSc1nnc(-c2ccco2)o1 | 0 (active)
27 | COc1ccc(Cl)cc1-c1noc(-c2ccccc2C)n1 | 4
28 | COc1cccc(-c2nc(-c3ccc(F)cc3)no2)c1 | 4
29 | COc1ccccc1CC(=O)Nc1ccc(-c2noc(-c3ccc(Cl)cc3)n2)cc1 | 4
30 | FC(F)(F)c1cccc(-c2noc(-c3cccs3)n2)c1 | 0 (active)
31 | Cc1ccc(-c2nnc(SCC(=O)Nc3c(C)cc(C)cc3C)o2)cc1 | 4
32 | Cc1cccc(-c2noc(-c3cc(Cl)ccc3Cl)n2)c1 | 2
33 | COc1ccc(-c2noc(-c3ccccc3Br)n2)cc1 | 4
34 | CCOc1nc(-c2ccc(C)cc2)ccc1-c1noc(-c2cccnc2)n1 | 4
35 | CC1Cc2ccccc2N1C(=O)CSc1nnc(-c2ccccc2)o1 (stereo not given) | 4
36 | COc1nc(C)ccc1-c1noc(-c2ccc(C(C)(C)C)cc2)n1 | 4
37 | CCOc1nc(-c2ccccc2)ccc1-c1noc(-c2ccccc2F)n1 | 4
38 | COc1ccc(-c2noc(COc3ccccc3)n2)cc1 | 0 (active)
39 | c1ccc(-c2noc(C3COc4ccccc4O3)n2)cc1 (stereo not given) | 0 (active)
40 | Fc1ccc(-c2nc(-c3cccc(C(F)(F)F)c3)no2)cc1 | 4
